Screening results as filed in PubChem BioAssay.
The list is not random: actives were taken first. Their share in the collection is about 18%.
TDP1 inh – qHTS Assay for Inhibitors of Tyrosyl-DNA Phosphodiesterase (TDP1); Tyrosyl-DNA phosphodiesterase 1 (Homo sapiens), Q9NUW8; recombinant TDP1, AlphaScreen DNA substrate cleavage; Potency, µM (doses to about 130 µM), without a hit: at the highest dose activity change, negative = inhibition, usual class: inhibitors; 350,000 compounds, 0.28% hits; AID 485290, 2010; note: potency is the fitted concentration of half-maximal effect; % is set by controls: 0 for no effect and ±100 for the full control effect; nearly all actives have a fitted effect of over 40% in size
Target sequence (Q9NUW8 whole entry, looked up): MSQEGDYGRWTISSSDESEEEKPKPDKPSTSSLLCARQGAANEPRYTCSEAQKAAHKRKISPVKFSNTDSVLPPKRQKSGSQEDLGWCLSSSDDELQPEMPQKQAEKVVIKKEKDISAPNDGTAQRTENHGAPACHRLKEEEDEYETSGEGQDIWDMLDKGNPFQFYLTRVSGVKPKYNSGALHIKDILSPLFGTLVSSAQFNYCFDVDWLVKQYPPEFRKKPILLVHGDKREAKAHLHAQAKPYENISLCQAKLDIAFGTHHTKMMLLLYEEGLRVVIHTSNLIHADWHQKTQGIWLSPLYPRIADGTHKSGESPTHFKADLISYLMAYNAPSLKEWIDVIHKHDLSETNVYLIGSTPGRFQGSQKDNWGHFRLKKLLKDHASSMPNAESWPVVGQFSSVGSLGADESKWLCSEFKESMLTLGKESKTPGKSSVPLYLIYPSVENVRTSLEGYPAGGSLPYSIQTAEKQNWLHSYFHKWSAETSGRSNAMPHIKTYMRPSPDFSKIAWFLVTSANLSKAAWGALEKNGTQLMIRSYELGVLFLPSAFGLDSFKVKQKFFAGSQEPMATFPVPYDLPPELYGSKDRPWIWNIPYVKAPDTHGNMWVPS
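Signal: AlphaScreen proximity between streptavidin donor and anti-FITC acceptor beads on intact substrate. Reaction: Tdp1 1 nM, substrate 15 nM final, 5 min RT after 15 min compound preincubation.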
TDP1 cell noCPT – qHTS for Inhibitors of human tyrosyl-DNA phosphodiesterase 1 (TDP1): qHTS in cells in absence of CPT; DT40 Tdp1-/- hTDP1 cells, no CPT, ATP luminescence, 48 h; Potency, µM (doses to about 46.2 µM), for the others: at the highest dose activity change, negative = growth inhibition, most hits filed as inhibitors; 420,000 compounds, 15% hits; AID 686978, 2013; note: potency is the fitted concentration of half-maximal effect; % is set by controls: 0 for no effect and ±100 for the full control effect; nearly all actives have a fitted effect of over 55% in size
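Luminescent ATP content (CellTiter-Glo) served as the growth readout. Knockout chicken DT40 cells expressing human TDP1 were exposed to compounds without camptothecin for a minimum 48 hr at 37 °C.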
IL1B secr inh – qHTS for Inhibitors of Inflammasome Signaling: IL-1-beta AlphaLISA Primary Screen. THP-1 LPS/ATP IL-1B secretion, AlphaLISA, 16 h; stronger effect = lower value. activity change, % at 57.5 µM. 360,000 compounds, 4.7% hits. AID 743279, 2014; in the data active = activity change below about -50%; inconclusive = mostly about -30% to -49%; note: % is set by controls: 0 for no effect and ±100 for the full control effect
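Secreted IL-1B measured by AlphaLISA bead assay after 16 h compound exposure of THP-1 cells; compounds (final up to 57.5 uM) added 1 h before LPS (250 ng/mL) and ATP (1.25 mM) stimulation; lower signal means less secretion.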
TDP1 cell CPT – qHTS for Inhibitors of human tyrosyl-DNA phosphodiesterase 1 (TDP1): qHTS in cells in presence of CPT; AID 686979, 2013; 420,000 compounds, 12% hits; chicken DT40 Tdp1-/-;hTDP1 cells + 20 nM CPT, ATP luminescence, 48 h; Potency, µM (highest dose often 46.2 µM), inactives show top-dose activity change, negative = growth inhibition, hits mostly inhibitors; note: potency is the fitted concentration of half-maximal effect; % is set by controls: 0 for no effect and ±100 for the full control effect; nearly all actives have a fitted effect of over 55% in size
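Cell growth measured by CellTiter-Glo luminescence after a minimum 48 h, 37 C compound exposure with 20 nM CPT in Tdp1-knockout DT40 cells stably expressing hTDP1, seeded 400/well; qHTS titration format.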
HepG2 viability – qHTS for Inhibitors of TGF-b: Cytotox Counterscreen | HepG2 CAGA-GFP viability, ATP luminescence, 18 h | Potency, µM (series often up to 46.1 µM), inactives show top-dose activity change, negative = cytotoxicity, most hits filed as cytotoxic | 410,000 compounds, 0.76% hits | AID 588856, 2011; note: potency is the fitted concentration of half-maximal effect
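HepG2 CAGA-GFP cells (1000/well, DMEM with 1% FBS) received compound, then TGF-beta at 500 pg/mL final, and were incubated 18 hours at 37 degrees C. Viability was read by CellTiter-Glo luminescence. Media-only wells were set as complete cell-killing and DMSO as no toxicity.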
TGFb inhibitor – qHTS for Inhibitors of TGF-b; HepG2 CAGA-GFP TGF-b/SMAD3 reporter, GFP fluorescence, 18 h; TGF-beta stimulated, 500 pg/mL final; Potency, µM (top dose mostly 46.1 µM), for the others: top-dose activity, negative = inhibition, most hits filed as inhibitors; 410,000 compounds, 1.2% hits; AID 588855, 2011; note: potency is the fitted concentration of half-maximal effect; % is set by controls: 0 for no effect and ±100 for the full control effect; nearly all actives have a fitted effect of over 65% in size
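Using HEPG2 CAGA-GFP reporter cells at 1000 cells/well, we pinned test compounds, stimulated with recombinant TGF-beta (500 pg/mL final) and measured total well GFP after 18 h.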
* marks the source's active call; other numbers are inactive results; [ ] = dose if it differs, or a comment. Unless noted, calls come from the whole dose curve; as a rule, active = well fitted curve in the direction sought with a large enough effect; inconclusive = small, poorly fitted or top-dose-only effect, or another doubt; inactive = no such curve, though single readings can be large; an effect the other way counts as inactive or inconclusive.

COc1ccc(C(CCNCc2ccc(N(C)C)cc2)C(C)C)cc1 (stereo not drawn) was read as TDP1 inh 11%, TDP1 cell noCPT 7.3µM*, IL1B secr inh -100*, TDP1 cell CPT 7.3µM*, HepG2 viability 10µM* and TGFb inhibitor inconclusive.
Screening COc1ccc([N+](=O)[O-])cc1NC(c1nnc(-c2ccccc2)o1)c1ccccc1F (stereo not drawn) returned TDP1 inh 3%, TDP1 cell noCPT 10%, TDP1 cell CPT 15%, HepG2 viability 0% and TGFb inhibitor -20%.
Screening COc1ccc(NC(=O)c2sc3ncn(CC(=O)N4CCN(c5ccccn5)CC4)c(=O)c3c2C)c(OC)c1 returned TDP1 inh 0%, TDP1 cell noCPT 8%, IL1B secr inh 14, TDP1 cell CPT 0%, HepG2 viability 6% and TGFb inhibitor -6%.
For COc1cccc(NC(=O)CCC(=O)Nc2ccc3nc(N4CCOCC4)cc(C)c3c2)c1 the results were TDP1 inh -2%, TDP1 cell noCPT 15µM*, IL1B secr inh -3, TDP1 cell CPT inconclusive, HepG2 viability -4% and TGFb inhibitor -3%.
For Cc1cc(C(c2ccc(O)cc2)c2cc(C)c(O)cc2C)c(C)cc1O the results were TDP1 cell noCPT -5%, IL1B secr inh -82*, TDP1 cell CPT inconclusive, HepG2 viability -14% and TGFb inhibitor inconclusive.
`O=C(NC1(C(F)(F)F)C(=O)Nc2c1c(=O)[nH]c(=O)n2-c1ccc(F)cc1)c1ccccc1` (stereo not drawn) gave TDP1 inh 3%, TDP1 cell noCPT -23%, TDP1 cell CPT -15%, HepG2 viability 115% and TGFb inhibitor 114%.
COC(=O)c1sccc1NC(=O)c1c(F)c(F)c(F)c(F)c1F was read as TDP1 cell noCPT inconclusive, IL1B secr inh -102*, TDP1 cell CPT inconclusive, HepG2 viability -22% and TGFb inhibitor -21%.
CCOc1ccccc1C1CC(=O)NC2=C1C(=O)CCC2 (stereo not drawn) was read as TDP1 inh 7%, TDP1 cell noCPT 16µM*, IL1B secr inh 23, TDP1 cell CPT inconclusive, HepG2 viability -16% and TGFb inhibitor 3%.
CCCc1nn2c(=O)cc(COC(=O)c3cccc(NC(=O)COc4ccccc4C)c3)nc2s1 was read as TDP1 inh 4%, TDP1 cell noCPT 18µM*, TDP1 cell CPT inconclusive, HepG2 viability 6% and TGFb inhibitor -2%.
For Cc1ccc(OCCCn2c(CO)nc3ccccc32)cc1 the results were TDP1 inh 7%, TDP1 cell noCPT inconclusive, IL1B secr inh -6, TDP1 cell CPT inconclusive, HepG2 viability -8% and TGFb inhibitor 20%.
Screening Cc1cc(C=O)c(C)n1-c1ccc(Cl)c(C(=O)O)c1 returned TDP1 inh 45µM*, TDP1 cell noCPT 3%, IL1B secr inh 1, TDP1 cell CPT -1%, HepG2 viability -14% and TGFb inhibitor -3%.
For CCOC(=O)c1c(NC(=O)CCS(=O)(=O)c2ccccc2)sc2c1CCN(C(C)C)C2 the results were TDP1 inh 4%, TDP1 cell noCPT 4.1µM*, IL1B secr inh -80*, TDP1 cell CPT 4.1µM*, HepG2 viability -64% and TGFb inhibitor inconclusive.
COc1ccccc1OCCNC(=O)c1cccc(S(=O)(=O)N2CC(C)OC(C)C2)c1 (stereo not drawn) was read as TDP1 inh -1%, TDP1 cell noCPT inconclusive, IL1B secr inh 0, TDP1 cell CPT inconclusive, HepG2 viability -4% and TGFb inhibitor -6%.
COc1ccccc1-c1cc(NC=O)c2ncc(-c3cccc(C(F)(F)F)c3)n2c1 was read as TDP1 cell noCPT 18µM*, IL1B secr inh -7, TDP1 cell CPT inconclusive, HepG2 viability -39% and TGFb inhibitor inconclusive.
For Cc1ccc(C)c(N2CCN(CCCNC(=O)Cn3cccc3C(=O)c3ccccc3C)CC2)c1 the results were TDP1 inh 3%, TDP1 cell noCPT 2.6µM*, IL1B secr inh -114*, TDP1 cell CPT 2.6µM*, HepG2 viability -80% and TGFb inhibitor inconclusive.
For CN1CCCC2(CCCN(Cc3nc(Cc4cccc(C(F)(F)F)c4)no3)C2)C1 (stereo not drawn) the results were TDP1 inh 0%, TDP1 cell noCPT inconclusive, IL1B secr inh -75*, TDP1 cell CPT -30%, HepG2 viability -16% and TGFb inhibitor -16%.
For Cc1ccc(Cl)cc1-n1ncc2c(NC3CCCCCC3)ncnc21 the results were TDP1 inh 5%, TDP1 cell noCPT 21µM*, TDP1 cell CPT 21µM*, HepG2 viability -33% and TGFb inhibitor 11µM*.
For Cc1onc(C(=O)Nc2cccnc2Cl)c1[N+](=O)[O-] the results were TDP1 inh 6%, TDP1 cell noCPT -13%, IL1B secr inh 24, TDP1 cell CPT inconclusive, HepG2 viability -4% and TGFb inhibitor 2%.
`COc1cc2c(cc1OC)C(C(=O)Nc1ccc3c(c1)OCCO3)C1c3ccccc3CCN1C2=O` (stereo not drawn) gave TDP1 inh 4%, TDP1 cell noCPT 23µM*, IL1B secr inh -14, TDP1 cell CPT inconclusive, HepG2 viability -16% and TGFb inhibitor -5%.
COC(=O)c1c(SC)nc2ccccc2c1OCc1cccc(C)c1 was read as TDP1 cell noCPT inconclusive, TDP1 cell CPT inconclusive, HepG2 viability -22% and TGFb inhibitor -4%.
Screening COc1ccccc1N(CC(=O)Nc1ccccc1C(F)(F)F)S(=O)(=O)c1ccc(C)cc1 returned TDP1 cell noCPT inconclusive, TDP1 cell CPT inconclusive, HepG2 viability -20% and TGFb inhibitor inconclusive.
Screening CCOc1ccc(N2C(=O)CC(Sc3nc4ccc(OCC)cc4s3)C2=O)cc1 (stereo not drawn) returned TDP1 cell noCPT 4.6µM*, IL1B secr inh 14, TDP1 cell CPT 4.1µM*, HepG2 viability 14% and TGFb inhibitor 10%.
O=C(Nc1ccc2c(c1)[nH]c(=O)c1ccccc12)C(F)(F)F was read as TDP1 cell noCPT -26%, IL1B secr inh -9, TDP1 cell CPT inconclusive, HepG2 viability -34% and TGFb inhibitor -18%.
Screening COC(=O)c1sc(-c2ccc(Cl)cc2)cc1NC(=O)/C=C/C(=O)O returned TDP1 cell noCPT 6.5µM*, IL1B secr inh -95*, TDP1 cell CPT 5.8µM*, HepG2 viability -84% and TGFb inhibitor inconclusive.
Screening CN(C(=O)c1ccccc1)C(=O)c1ccccc1 returned TDP1 cell noCPT -3%, IL1B secr inh 0, TDP1 cell CPT -20%, HepG2 viability -11% and TGFb inhibitor -7%.
